# G9a block: qHTS Assay for Inhibitors of Histone Lysine Methyltransferase G9a | G9a H3K9 monomethylation, AlphaScreen, 2 h | Potency, µM (highest dose often 102 µM), for inactives: top-dose activity, negative = inhibition, most hits filed as inhibitors | hit rate 8.8% among 350,000; also: potency is read from the fitted curve at half-maximal effect; % is scaled to controls: 0 for no effect and ±100 for the full control effect; nearly all actives have a fitted effect of over 75% in size
#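 G9a (20 nM) was preincubated 15 min with compound, then reacted 2 h at room temperature with 500 nM biotin-H3K9 peptide and 20 µM SAM. Monomethyl-H3K9 detected by AlphaScreen using anti-H3K9me1 antibody.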
# JMJD2A Tudor: qHTS Assay for Inhibitors of JMJD2A-Tudor Domain; AlphaScreen JMJD2A-Tudor / H3K4me3 peptide binding; hit rate 4.4% among 390,000; AID 504339, 2011; Potency, µM (titrated, usually from 114 µM), inactives show at the highest dose activity change, negative = inhibition, usual class: inhibitors; also: potency is read from the fitted curve at half-maximal effect; % is scaled to controls: 0 for no effect and ±100 for the full control effect; nearly all actives have a fitted effect of over 50% in size
# Target sequence (O75164 whole entry, looked up, the tested form may be a part): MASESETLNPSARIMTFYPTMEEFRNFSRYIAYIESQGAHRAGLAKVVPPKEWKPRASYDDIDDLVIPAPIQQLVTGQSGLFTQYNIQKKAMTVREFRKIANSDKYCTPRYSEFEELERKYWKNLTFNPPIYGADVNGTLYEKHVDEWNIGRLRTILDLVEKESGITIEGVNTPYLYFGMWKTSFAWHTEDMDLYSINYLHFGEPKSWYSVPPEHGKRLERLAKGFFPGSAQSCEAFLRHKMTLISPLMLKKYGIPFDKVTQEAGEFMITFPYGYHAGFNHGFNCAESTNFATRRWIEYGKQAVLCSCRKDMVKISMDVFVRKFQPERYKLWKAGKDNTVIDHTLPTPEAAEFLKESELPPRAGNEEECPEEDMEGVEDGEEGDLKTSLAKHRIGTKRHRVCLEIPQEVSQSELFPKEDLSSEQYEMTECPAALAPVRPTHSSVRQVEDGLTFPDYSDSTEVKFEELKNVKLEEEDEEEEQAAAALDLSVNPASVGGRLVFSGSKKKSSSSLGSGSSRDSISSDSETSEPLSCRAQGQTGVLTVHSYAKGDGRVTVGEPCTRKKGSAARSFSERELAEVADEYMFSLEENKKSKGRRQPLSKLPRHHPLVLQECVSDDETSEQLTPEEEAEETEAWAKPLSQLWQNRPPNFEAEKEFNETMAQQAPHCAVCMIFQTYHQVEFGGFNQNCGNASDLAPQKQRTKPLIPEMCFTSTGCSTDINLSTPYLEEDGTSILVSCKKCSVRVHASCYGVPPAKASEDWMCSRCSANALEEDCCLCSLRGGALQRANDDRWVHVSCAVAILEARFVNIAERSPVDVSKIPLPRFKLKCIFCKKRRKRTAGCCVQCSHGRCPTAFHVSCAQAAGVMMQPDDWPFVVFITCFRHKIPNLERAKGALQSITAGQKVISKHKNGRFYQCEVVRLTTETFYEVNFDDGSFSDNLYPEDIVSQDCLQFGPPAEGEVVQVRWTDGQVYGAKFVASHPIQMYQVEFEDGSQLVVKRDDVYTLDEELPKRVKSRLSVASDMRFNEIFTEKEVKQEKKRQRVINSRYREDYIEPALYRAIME
# CtBP-E1A blk: qHTS Assay for Inhibitors of the CtBP/E1A Interaction; AlphaScreen GST-E1A/His-CtBP binding, 1536-well; stronger effect = lower value; activity change, % (concentration not given with the values); hit rate 0.49% among 340,000; AID 651724, 2012; in the data active = activity change below about -65%; inconclusive = mostly about -30% to -63%; also: % is scaled to controls: 0 for no effect and ±100 for the full control effect
#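 Protein mix (5X: 125 nM each GST-E1A, His-CtBP) was incubated with pinned compound 2 h at 37 deg C in dark, in 50 mM Tris pH 8.0 buffer with 300 mM NaCl. Glutathione donor and nickel acceptor beads followed; AlphaScreen signal read after 1 h.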
# HP1b binding inh: HTS for Inhibitors of HP1-beta Chromodomain Interactions with Methylated Histone Tails; Chromobox protein homolog 1 (Homo sapiens), P83916; AlphaScreen HP1-beta / biotin-H3K9me3 peptide binding; Potency, µM (top dose mostly 114 µM), for the others: at the top dose activity change, negative = inhibition, most hits filed as inhibitors; hit rate 0.56% among 390,000; also: potency is read from the fitted curve at half-maximal effect; nearly all actives have a fitted effect of over 70% in size
#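 AlphaScreen: HP1-beta (50 nM) preformed 30 min with biotin-H3(1-18)K9me3 peptide (50 nM) in PBS pH 7.4, 0.01% Tween-20. Compound added for 30 min at RT, then streptavidin donor/nickel chelate acceptor beads (10 ug/mL) for 30 min.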
# BAZ2B inh: qHTS Assay for Inhibitors of BAZ2B | AlphaScreen BAZ2B-H3K14Ac peptide displacement | hit rate 4.4% among 360,000 | Potency, µM (titrated, usually from 114 µM), for the others: top-dose activity change, negative = inhibition, actives largely listed as inhibitors; also: potency is read from the fitted curve at half-maximal effect; % is scaled to controls: 0 for no effect and ±100 for the full control effect; nearly all actives have a fitted effect of over 60% in size
#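 Compounds, titrated to a top concentration of 110 uM, were incubated 30 min at room temperature with preformed BAZ2B/acetyl-K14 H3 peptide complex (50 nM each). Proximity signal was measured by AlphaScreen after 20 min with beads.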
# Six1-Eya2 inh: qHTS Assay for Inhibitors of the Six1/Eya2 Interaction; hit rate 0.56% among 360,000; Homeobox protein SIX1 (Homo sapiens) + Protein phosphatase EYA2 (Homo sapiens), …; AlphaScreen GST-Six1/His-Eya2 binding, biochemical; stronger effect = lower value; activity change, % (concentration not given with the values); in the data active = activity change below about -65%; inconclusive = mostly about -30% to -63%; also: % is scaled to controls: 0 for no effect and ±100 for the full control effect
#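 Homogeneous AlphaScreen proximity assay pairing GST-Six1 with His-tagged Eya2 (added as 5X mix: 250 nM and 500 nM) in 50 mM Tris pH 8.0, 300 mM NaCl, 1 mM TCEP. Glutathione donor and nickel acceptor beads; 1 h, 37 °C, dark.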
# The depositor's hits bear a star; ? = inconclusive; . = no result given; [ ] = another dose, or the depositor's remark. Most compounds without a hit are left out; they make up all but 10% or so of the library. Unless noted, calls follow the shape of the dose curve; as a rule, active = well fitted inhibition curve with a large enough effect; inconclusive = small, poorly fitted or top-dose-only effect; inactive = no such curve, though single readings can be large or run the other way.
SMILES,G9a block,JMJD2A Tudor,CtBP-E1A blk,HP1b binding inh,BAZ2B inh,Six1-Eya2 inh
CN(C)c1ccc(CNC(=O)CCc2ccc(S(=O)(=O)N3CCCCCC3)cc2)cc1,28µM*,50µM*,-25,-22%,45µM*,-24
CCOC(=O)c1c(N)sc2c1CCN(Cc1ccccc1)C2,10µM*,.,.,.,.,.
CC(=O)c1ccc(-c2ccc(/C=C(/Sc3n[nH]c(C)n3)C(=O)O)o2)cc1,?,?,-21,13%,?,-2
N#Cc1ccccc1Cn1cc(/C=C/[N+](=O)[O-])c2ccccc21,50µM*,-23%,-22,7%,?,8
COc1cc(CN2CCN(C(=O)c3cccc4ccccc34)CC2)cc(OC)c1O,6.3µM*,22µM*,10,?,50µM*,-7
Nc1ccc(-c2ncc(-c3ccccc3)o2)cc1,?,?,-12,-15%,28µM*,-12
Cc1ccccc1NC(=O)CCC(=O)N/N=C/c1cc([N+](=O)[O-])ccc1O,-13%,-20%,-88*,20%,?,-79*
CSc1ccc(Nc2nn(-c3ccc(OC(F)(F)F)cc3)nc2C(C)=O)cc1,8%[59 µM],-20%,.,5%,2%,.
COc1ccc(CN2CCC(C(=O)N(C)CCc3ccc(OC)c(OC)c3)CC2)c(OC)c1,10µM*,7.9µM*,0,?,?,6
CN(C)S(=O)(=O)N(CC(=O)NCCSCc1cccc(Cl)c1)c1ccccc1,3%[59 µM],5%,.,44%,1%,.
O=C(COc1ccc(F)cc1)N/N=C/c1cccc2cccnc12,.,89µM*,-86*,36%,.,?
CN1CCN(c2ccc(NC(=O)CSc3nnnn3-c3ccccc3F)cc2)CC1,79µM*,-30%,-3,3%,-21%[57.1 µM],-3
CC(/C=N\N1CCN(c2ccc(Cl)cc2)CC1)=C\c1ccccc1,-48%,-31%,-1,32%,5%,5
CC(OC(=O)c1cccs1)C(=O)NCCc1ccccc1 (stereo not given),14%,-7%,3,0%,6%,9
CC1CCN(C2CCN(C(=O)c3ccccc3F)CC2)CC1,28µM*,0.89µM*,5,?,?,-15
Cc1noc(C)c1NC(=O)N(C)C[C@@H]1Oc2c(NC(=O)NC(C)C)cccc2C(=O)N([C@@H](C)CO)C[C@@H]1C,.,-7%,5,54%,.,2
COc1ccc(NC(=O)CCc2nnc3n(C)c(=O)c4sccc4n23)cc1Cl,-24%[59 µM],-16%,.,19%,0%,.
CCCc1cc(C(=O)Nc2sc(C)c(C)c2C(=O)OCC)no1,10µM*,-14%,23,7%,-1%,16
CCOC(=O)C1(CCC(C)C)CC(CSc2nc3ccccc3[nH]2)OC1=O (stereo not given),14%[12.7 µM],-10%,11,50%,?,3
CCN1CCN(CCCNC(=O)Cn2nc(C)n3c(cc4cc(C)ccc43)c2=O)CC1,-4%[59 µM],-1%,.,23%,-9%,.
COc1cccc(OCCNCc2ccccc2)c1,7.9µM*,6.3µM*,3,-3%,?,1
C=CCN1CCc2cc(O)c(O)cc2C(c2ccccc2)C1 (stereo not given),10µM*,-24%,4,10%,-6%,-1
CCOc1ccc2c(c1)-c1c(ssc1=S)C(C)(C)N2,10µM*,25µM*,?,?,10µM*,?
COc1ccc(-c2nc3ccccc3n3c(-c4ccc(OC)cc4)c4c(=O)n(C)c(=O)n(C)c4c23)cc1,4%[59 µM],-22%,.,16%,-3%,.
FC(F)(F)c1ccccc1NC(=S)NN=C1CCCCCC1,8.9µM*,50µM*,-12,-16%,50µM*,-12
SMILES,G9a block,JMJD2A Tudor,CtBP-E1A blk,HP1b binding inh,BAZ2B inh,Six1-Eya2 inh
Cc1cc(C)c(S(=O)(=O)/N=C2\C=CC(=O)C(Cl)=C2)c(C)c1,7.9µM*,32µM*,0,?,-12%,-5
CCCNC(=O)NS(=O)(=O)c1ccc(Cl)cc1,-4%[59 µM],-4%,0,144%,5%,21
CN(C)C(=O)Nc1ccccc1CC[N+](=O)[O-],-18%,-3%,-3,20%,-14%,-1
COc1cc(C(=S)N2CCN(c3ccccc3Cl)CC2)cc(O)c1O,1.8µM*,32µM*,10,11µM*,50µM*,-15
O=C(CSc1nnnn1C1CCCCC1)N1CCCC1,-3%,-5%,-3,9%,13%,9
COc1ccc2nc(NC(=O)c3ccc(S(=O)(=O)N4CCC(C)CC4)cc3)sc2c1,4%[59 µM],-16%,.,13%[57 µM],0%,.
Cc1ccc(NS(=O)(=O)c2ccc3[nH]c4c(c3c2)CCCCCC4)cc1C,?,?,.,-17%,-27%,.
O=C(COc1ccc(F)cc1)Nc1ccc(Cl)c(-c2nc3ccccc3[nH]2)c1,8%[59 µM],-8%,.,62%,-5%,.
O=C(c1cc2cc(Cl)ccc2[nH]1)N1CCc2ccccc2C1,50µM*,25%,.,60%,-18%[57.1 µM],-1
CN1CCN(C2=C(Cl)C(=O)N(c3cccc(Cl)c3)C2=O)CC1,?,18µM*,-4,-7%,-11%,-2
CCNc1ncc2nc(CCc3ccccc3)c(=O)n(CCOC)c2n1,-7%[12.7 µM],.,.,.,.,.
COc1ccc(/C=C2/C(=O)ON=C2c2ccccc2)cc1OC,7%[0.501 µM],79µM*,-2,4%,?,0

# Assay outcomes: PubChem BioAssay, National Center for Advancing Translational Sciences (NCATS)
